From PubChem
In the library only some 3.5% were active in any assay of this set; here they are far more common.
FBA Mtb inh – Mtb fructose-bisphosphate aldolase inhibition; AID 588726; 360,000 tested, 2.3% active; inhibition, % at 1 µM; purified M. tuberculosis FBA, fluorescence read-out; in the data active means inhibition above about 27%
Rv3671c protease – inhibitors of M. tuberculosis serine protease Rv3671c; 320,000 tested, 0.048% active; AID 2606; inhibition, % at 5.96 µM; P9WHR9; in the data active means inhibition above about 38%;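 further: extracellular domain of Rv3671c used as enzyme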
Target sequence (P9WHR9 whole entry, looked up, the tested form may be a part): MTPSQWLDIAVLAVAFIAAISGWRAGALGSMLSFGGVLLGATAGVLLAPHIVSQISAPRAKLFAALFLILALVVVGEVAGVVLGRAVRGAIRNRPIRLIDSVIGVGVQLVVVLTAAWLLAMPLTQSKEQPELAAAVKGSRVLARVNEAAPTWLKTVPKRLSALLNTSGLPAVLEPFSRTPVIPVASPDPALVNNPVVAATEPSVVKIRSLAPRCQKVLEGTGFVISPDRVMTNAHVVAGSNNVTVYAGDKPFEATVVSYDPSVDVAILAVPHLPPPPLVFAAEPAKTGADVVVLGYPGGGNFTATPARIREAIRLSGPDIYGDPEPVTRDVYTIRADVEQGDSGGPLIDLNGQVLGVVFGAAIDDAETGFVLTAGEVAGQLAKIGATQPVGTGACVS
Mtb betalactam – beta-lactam sensitization of Mtb H37Rv; M. tuberculosis H37Rv growth with meropenem, percent inhibition; 330,000 tested, 0.27% active; inhibition, % at 25 µM; call rule not given here;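 further: growth measured after seven days incubation then overnight dye step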
UGM FP inh – Mtb UDP-galactopyranose mutase inhibition. P9WIQ1. purified UGM, fluorescence polarization probe displacement. inhibition, % at 10 µM. 320,000 tested, 0.06% active. AID 504406; in the data active means inhibition above about 10%, passing the limit was not always enough
GDH-TPI inh – inhibits GDH-TPI coupling enzymes, artifact for Mtb FBA screen | GDH-TPI coupled enzyme counterscreen, NADH absorbance | inhibition, % at 4.8 µM | 360,000 tested, 1.2% active; in the data active means inhibition above about 30%
Numbers stand for hits.

O=C(NCCN1C(=O)S/C(=C\c2ccc(OC(F)F)cc2)C1=O)C1=COCCO1 was read as FBA Mtb inh inactive, Rv3671c protease inactive, Mtb betalactam inactive, UGM FP inh inactive and GDH-TPI inh 40.6.
For COc1ccc(OC)c(N=CC2=C(O)CC(C)(C)CC2=O)c1 the results were FBA Mtb inh inactive, Rv3671c protease inactive, Mtb betalactam inactive, UGM FP inh inactive and GDH-TPI inh 38.5.
For COc1ccc2c(c1OC)C(=O)N1C2SC(C)(C)[C@H]1C(=O)NCC(C)C (stereo partly drawn) the results were FBA Mtb inh 152, Rv3671c protease inactive, Mtb betalactam inactive, UGM FP inh inactive and GDH-TPI inh inactive.
Cc1ccc(CN2[C@@H](CC(C)C)COCCS2(=O)=O)cc1 was read as FBA Mtb inh inactive, Rv3671c protease inactive, Mtb betalactam inactive, UGM FP inh inactive and GDH-TPI inh inactive.
`O=C(COc1ccccc1Br)c1ccc(O)cc1O` gave FBA Mtb inh inactive, Rv3671c protease inactive, Mtb betalactam inactive, UGM FP inh inactive and GDH-TPI inh 44.3.
COc1cccc(OCCNC(=O)c2cc(OC)c(OC)c(OC)c2)c1 was read as FBA Mtb inh inactive, Rv3671c protease inactive, Mtb betalactam inactive, UGM FP inh inactive and GDH-TPI inh inactive.
`COc1ccc(/C=N/Nc2nn3cnnc3c3ccccc23)cc1` gave FBA Mtb inh inactive, Rv3671c protease inactive, Mtb betalactam inactive, UGM FP inh inactive and GDH-TPI inh 34.6.
O=C1CN(C(=O)COC(=O)c2ccccc2NCc2ccco2)c2ccccc2N1 was read as FBA Mtb inh 61.4, Rv3671c protease inactive, Mtb betalactam inactive, UGM FP inh inactive and GDH-TPI inh inactive.
CCCn1c(-c2ccc[nH]c2=O)nc2ccccc21 was read as FBA Mtb inh 151.5, Rv3671c protease inactive, Mtb betalactam inactive, UGM FP inh inactive and GDH-TPI inh inactive.
NC(=O)c1cc2ccc(O)cc2oc1=Nc1ccccc1 was read as FBA Mtb inh active and GDH-TPI inh inactive.
CCOc1ccc(CCNC(=O)COC(=O)c2cccc(N(C)C)c2)cc1OCC was read as FBA Mtb inh inactive, Rv3671c protease inactive, Mtb betalactam inactive, UGM FP inh inactive and GDH-TPI inh inactive.
Cc1c(O)ccc2c(O)c(NC(=O)c3ccc4c(c3)CCC(C)(C)O4)c(=O)oc12 was read as FBA Mtb inh inactive, Rv3671c protease inactive, Mtb betalactam inactive, UGM FP inh inactive and GDH-TPI inh inactive.
Screening CC(=O)c1cnc(N(C)C)s1 returned FBA Mtb inh inactive, Rv3671c protease inactive, Mtb betalactam inactive, UGM FP inh inactive and GDH-TPI inh 38.5.
O=C(O)c1ccc(/C=N/NC(=O)c2ccc(NS(=O)(=O)c3cccs3)cc2)cc1 was read as FBA Mtb inh inactive, Rv3671c protease inactive, Mtb betalactam inactive, UGM FP inh inactive and GDH-TPI inh 73.9.
`Cc1ccc(S(=O)(=O)N2CCC(C(=O)OCC(=O)N(C)CC(=O)Nc3ccc(F)cc3)CC2)cc1C` gave FBA Mtb inh inactive, Rv3671c protease inactive, Mtb betalactam inactive, UGM FP inh inactive and GDH-TPI inh inactive.
For O=[N+]([O-])c1ccc(O)c(C2=NNC(c3ccccc3F)C2)c1 (stereo not drawn) the results were FBA Mtb inh inactive, Rv3671c protease inactive, Mtb betalactam inactive, UGM FP inh inactive and GDH-TPI inh 36.4.
For CC1(C)Cc2c(C#N)c(SCc3ccccc3)nc(N3CCOCC3)c2CO1 the results were FBA Mtb inh inactive, Rv3671c protease inactive, UGM FP inh inactive and GDH-TPI inh 75.0.
Screening COc1cc(C(=O)N/N=C/c2ccsc2C)cc(OC)c1OC returned FBA Mtb inh inactive, Rv3671c protease inactive, Mtb betalactam inactive, UGM FP inh inactive and GDH-TPI inh 36.9.
Screening COc1ccc(NS(=O)(=O)c2cccc(C(=O)NN=Cc3cc(Br)c(O)c(Br)c3)c2)cc1 returned FBA Mtb inh inactive, Rv3671c protease inactive, Mtb betalactam inactive, UGM FP inh inactive and GDH-TPI inh 41.0.
COc1ccc(-c2oc3cccnc3c2C#CC2(O)CCCCC2)cc1 was read as FBA Mtb inh active, Rv3671c protease inactive, Mtb betalactam inactive, UGM FP inh inactive and GDH-TPI inh 34.5.
Cc1cc(C(=O)CCC(=O)NCC(=O)Nc2c(C)cccc2C)c(C)s1 was read as FBA Mtb inh inactive, Rv3671c protease inactive, Mtb betalactam inactive, UGM FP inh inactive and GDH-TPI inh inactive.
Cc1ccc(-n2nnnc2SCC(=O)Nc2ncc(Cc3ccccc3Cl)s2)cc1 was read as FBA Mtb inh inactive, Rv3671c protease inactive, Mtb betalactam inactive, UGM FP inh inactive and GDH-TPI inh inactive.
Cn1cncc1C#Cc1ccc2c(=O)c3ccccc3oc2c1 was read as FBA Mtb inh inactive, Rv3671c protease inactive, Mtb betalactam inactive, UGM FP inh inactive and GDH-TPI inh 41.4.
For NS(=O)(=O)c1ccc(NC=C2C(=O)OC3(CCCCC3)OC2=O)cc1 the results were FBA Mtb inh inactive, Rv3671c protease inactive, Mtb betalactam inactive, UGM FP inh inactive and GDH-TPI inh 31.8.
For Cc1ccc(-c2c(C(=O)N/N=C/c3ccco3)nnn2-c2nonc2N)cc1 the results were FBA Mtb inh inactive, Rv3671c protease inactive, Mtb betalactam inactive, UGM FP inh inactive and GDH-TPI inh inactive.
O=C(O)c1ccc(N/N=C/c2ccc3nccnc3c2)cc1 was read as FBA Mtb inh inactive, Rv3671c protease inactive, Mtb betalactam inactive, UGM FP inh inactive and GDH-TPI inh inactive.
COc1ccc(NS(=O)(=O)c2cccc(C(=O)NN=Cc3ccc(OC)cc3OC)c2)cc1 was read as FBA Mtb inh inactive, Rv3671c protease inactive, Mtb betalactam inactive, UGM FP inh inactive and GDH-TPI inh inactive.
COc1ccc(/C=N/NC(=O)c2c(C)nnn2-c2nonc2N)cc1OC was read as FBA Mtb inh inactive, Rv3671c protease inactive, Mtb betalactam inactive, UGM FP inh inactive and GDH-TPI inh inactive.
For O=C1NC(=O)C(Nc2cccc3ccccc23)S1 (stereo not drawn) the results were FBA Mtb inh inactive, Rv3671c protease inactive, Mtb betalactam inactive, UGM FP inh inactive and GDH-TPI inh 36.2.
For CCN(CC)S(=O)(=O)c1ccc2c(c1)nc(CCC(=O)Nc1ccc(N3CCOCC3)cc1)n2C the results were FBA Mtb inh inactive, Rv3671c protease inactive, Mtb betalactam inactive, UGM FP inh inactive and GDH-TPI inh inactive.
Screening COC(=O)c1ccc(/C=C/c2c(-c3ccc(OC)cc3)oc3ccc(N4CCOCC4)cc23)cc1 returned FBA Mtb inh inactive, Rv3671c protease inactive, Mtb betalactam inactive, UGM FP inh inactive and GDH-TPI inh inactive.
For Cc1ccc(NC(=O)CCC(=O)NNC(=O)c2ccccc2Cl)c(C)c1 the results were FBA Mtb inh inactive, Rv3671c protease inactive, Mtb betalactam inactive, UGM FP inh inactive and GDH-TPI inh inactive.
CN(C)CCNC(=O)c1cccc2nc3c(ccc4ccccc43)nc12 was read as FBA Mtb inh inactive and GDH-TPI inh inactive.
For Cc1cc(-c2nnc(CCC(=O)N(C)Cc3cccc4ccccc34)o2)no1 the results were FBA Mtb inh inactive, Rv3671c protease inactive, Mtb betalactam inactive, UGM FP inh inactive and GDH-TPI inh inactive.
Cc1ccc(S(=O)(=O)NCCC(=O)NC(C)c2ccccc2)cc1 (stereo not drawn) was read as FBA Mtb inh inactive, Rv3671c protease inactive, Mtb betalactam inactive, UGM FP inh inactive and GDH-TPI inh inactive.
